Experimental data from PubChem BioAssay (NCI).
Compounds without any hit were thinned out: in the full panel of roughly 83,000, 20% have a hit.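 48-hour exposure, single concentration, 96-well plates; percent growth endpoint where 0 means no net growth. Active: below 10.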 A number with no mark means an inactive call. Active and inactive are the calls of the source.

tested on: UACC-62 melanoma; test: NCI-60 one-dose screen, 48 h (100 = growth as untreated, 0 = no growth, -100 = all killed); settings: 10 µM unless noted

SMILES | growth [%]
COc1ccc(-n2c(/C=C/c3ccc(O)c(OC)c3)cc(/C=C/c3ccc(O)c(OC)c3)nc2=O)cc1 | 68.1
Nc1c2c(nc3ccc(Cl)cc13)CC(c1ccc(O)cc1)CC2=O (configuration not stated) | 32.8
O=C1c2ccccc2C(=Cc2ccccc2)c2ccccc21 | 23.9
C/C(=N\NC(=O)C(C)SC(C)C(=O)N/N=C(\C)c1cccnc1)c1cccnc1 (configuration not stated) | 101
O=C1/C(=C\c2ccco2)SC(=S)N1CCc1ccc(O)cc1 | 85.3
O=C(O)/C(=C/c1ccc(O)cc1)c1ccccc1 | 107
Cc1cc(C=O)c(C)c2c1[nH]c1ccccc12 | 57.3

tested on: LOX IMVI melanoma; test: as above; settings: 10 µM unless noted

SMILES | growth
CCCCC[C@H]1CC=C2C(=O)C(Cl)=C[C@@H]2CC=CCCCC(=O)O[C@@H](CCCCC)CC=C2C(=O)C(Cl)=C[C@@H]2CC=CCCCC(=O)O[C@@H](CCCCC)CC=C2C(=O)C(Cl)=C[C@@H]2CC=CCCCC(=O)O1 | 14.5% [8 µM]
Cn1c(=O)c2c(ncn2CCC(=O)Nc2ccc(F)cc2)n(C)c1=O | 97.9%
COc1ccc(-c2cc(-c3c(C)oc4cc5occc5c(OC)c4c3=O)nc(N)c2C#N)cc1OC | 50.2%
COc1ccc(/C=C/C(=O)NCC(C)O)cc1 (configuration not stated) | 97.2%
Fc1ccc(NCc2nnc(-c3ccc(Cl)cc3)o2)cc1 | 80.1%
CCCCC(=O)OC1CCCCC1C (configuration not stated) | 97.9%
COc1ccc2c(c1)c(-c1nc(-c3cn(C)c4ncccc34)cs1)cn2CCN | 68.1%
COc1cccc(-c2nn(-c3ccccc3)cc2-c2ccnc(NCCNS(=O)(=O)c3cccc(F)c3)c2)c1 | 38.3%
Cc1cc(Cl)c2c(N(C)C)cccc2n1 | 84.1%
Cc1cc(N2CCCCC2)nc(N(CCNc2ccnc3cc(Cl)ccc23)Cc2ccco2)n1 | -12.6% (active)
N#CC1=C(N)Oc2c(sc3c(F)cccc23)C1c1ccc(Cl)cc1 (configuration not stated) | 30.3%
COc1cc(/C=C/c2cc(/C=C/c3ccc(O)c(OC)c3)n(-c3ccccc3)c(=O)n2)ccc1O | 61%
NC(=O)NCC1CCCCC1 | 94.1%
N#Cc1cnc2cc(OC[C@@H](O)CO)c(NC(=O)CC3CSSC3)cc2c1Nc1ccc(OCc2cccc(F)c2)c(Cl)c1 | -84.2% (active)
CC(=O)OCCCCCCn1c2ccccc2c2c3c(c4c5ccccc5n(C)c4c21)C(=O)N(O)C3=O | 5.8% (active)
Cc1nn2c(-c3nc4cc(Cl)c(Cl)cc4[nH]3)c(-c3ccc(F)cc3)nc2s1 | 19.5%
Cc1ccc2oc(=O)cc(-c3sc(N4CCCCC4)nc3-c3ccccc3)c2c1 | 91.2%
O=C1c2ccccc2C(=Cc2ccccc2)c2ccccc21 | 4.62% (active)
O=C1CCC/C=C\C[C@H]2C=C(Cl)C(=O)/C2=C/C[C@H](CCCCC(F)(F)F)OC(=O)CCC/C=C\C[C@H]2C=C(Cl)C(=O)/C2=C/C[C@H](CCCCC(F)(F)F)O1 | -80.2% [7.5 µM] (active)
Cc1cc(C=O)c(C)c2c1[nH]c1ccccc12 | 81.5%
